What was measured:
Assay in all cases: DAPPL (digital affinity profiling via proximity ligation, sequencing); 10 mM Tris-HCl pH 7.5, 50 mM NaCl, 1 mM DTT, 4% glycerol, room temperature, 30 min; GST-TFs on glutathione beads, 16-mer random dsDNA library, 0.1% formaldehyde crosslink after washing; high values mean tight binding
Conditions in all cases: protein: recombinant; tags: N-terminal GST; dsDNA, one strand shown
FLI1 = molecular target: T1, FLI1 (Homo sapiens, UniProt Q01543 1-452)
T1 sequence: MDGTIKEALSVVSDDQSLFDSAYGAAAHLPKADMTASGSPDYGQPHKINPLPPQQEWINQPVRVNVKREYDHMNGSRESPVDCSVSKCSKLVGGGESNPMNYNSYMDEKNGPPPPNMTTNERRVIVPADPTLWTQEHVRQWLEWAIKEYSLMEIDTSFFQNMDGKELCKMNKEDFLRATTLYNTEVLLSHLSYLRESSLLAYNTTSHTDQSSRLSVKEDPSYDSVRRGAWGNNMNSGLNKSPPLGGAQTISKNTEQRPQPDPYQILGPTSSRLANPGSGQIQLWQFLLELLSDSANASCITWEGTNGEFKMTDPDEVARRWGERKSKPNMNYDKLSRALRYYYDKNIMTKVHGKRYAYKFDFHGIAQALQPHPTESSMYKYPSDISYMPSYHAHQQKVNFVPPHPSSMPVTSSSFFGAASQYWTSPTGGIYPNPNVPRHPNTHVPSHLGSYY
How it was run: (§1)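 Pools were built from human transcription factors expressed in yeast as GST fusions, captured on glutathione beads and DNA-barcoded, along with a tag-only sample. Incubation with 200 nmole of a 16-mer random double-stranded DNA library lasted 30 min at room temperature in Tris/NaCl/DTT/glycerol buffer, and was followed by washing, 0.1% formaldehyde crosslinking, proximity ligation, PCR amplification and Illumina NextSeq500 sequencing. Binding signal is the quotient of each hexamer's read frequency for a factor and its frequency for the tag-only sample.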

GABPA = molecular target: T2, GABPA (Homo sapiens, UniProt Q06546 1-454)
T2 sequence: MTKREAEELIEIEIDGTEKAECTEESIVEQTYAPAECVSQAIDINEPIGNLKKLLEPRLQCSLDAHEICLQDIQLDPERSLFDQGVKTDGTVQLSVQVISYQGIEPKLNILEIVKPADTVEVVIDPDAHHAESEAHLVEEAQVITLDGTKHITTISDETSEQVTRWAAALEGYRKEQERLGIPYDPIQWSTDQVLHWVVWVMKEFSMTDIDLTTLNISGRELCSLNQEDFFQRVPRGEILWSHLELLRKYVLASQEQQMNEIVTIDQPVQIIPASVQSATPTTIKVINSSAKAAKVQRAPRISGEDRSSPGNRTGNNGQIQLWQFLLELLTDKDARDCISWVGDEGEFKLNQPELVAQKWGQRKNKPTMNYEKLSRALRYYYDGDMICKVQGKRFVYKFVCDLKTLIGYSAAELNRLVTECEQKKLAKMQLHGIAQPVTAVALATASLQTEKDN
How it was run: as §1

ERG = molecular target: T3, ERG (Homo sapiens, UniProt P11308 1-479)
T3 sequence: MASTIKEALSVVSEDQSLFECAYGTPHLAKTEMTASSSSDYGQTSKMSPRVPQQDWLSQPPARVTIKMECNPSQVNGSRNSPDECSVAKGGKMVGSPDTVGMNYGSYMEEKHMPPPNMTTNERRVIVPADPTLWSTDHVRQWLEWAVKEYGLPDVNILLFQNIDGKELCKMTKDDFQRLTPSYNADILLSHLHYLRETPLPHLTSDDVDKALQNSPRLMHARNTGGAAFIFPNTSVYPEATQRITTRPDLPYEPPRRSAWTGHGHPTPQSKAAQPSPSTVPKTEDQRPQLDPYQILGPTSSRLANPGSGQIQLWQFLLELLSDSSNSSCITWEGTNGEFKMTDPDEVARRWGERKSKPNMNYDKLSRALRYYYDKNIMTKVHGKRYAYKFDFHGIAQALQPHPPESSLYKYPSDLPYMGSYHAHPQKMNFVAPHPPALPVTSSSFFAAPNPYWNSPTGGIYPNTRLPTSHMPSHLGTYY
How it was run: as §1

ELF1 = ELF1 (Homo sapiens, UniProt P32519 1-619)
How it was run: as §1

EHF = molecular target: T4, EHF (Homo sapiens, UniProt Q9NZC4 1-300)
T4 sequence: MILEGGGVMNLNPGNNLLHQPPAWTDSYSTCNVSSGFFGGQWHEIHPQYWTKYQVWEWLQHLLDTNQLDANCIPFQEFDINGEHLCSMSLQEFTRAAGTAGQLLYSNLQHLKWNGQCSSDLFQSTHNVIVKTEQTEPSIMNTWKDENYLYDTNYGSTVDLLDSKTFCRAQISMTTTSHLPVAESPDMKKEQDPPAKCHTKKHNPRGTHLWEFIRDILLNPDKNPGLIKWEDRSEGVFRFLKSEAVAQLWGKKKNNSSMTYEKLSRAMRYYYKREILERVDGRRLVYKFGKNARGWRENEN
How it was run: as §1

SPI1 = SPI1 (Homo sapiens, UniProt P17947 1-270)
How it was run: as §1

SPIB = SPIB (Homo sapiens, UniProt Q01892 1-262)
How it was run: as §1

ELK3 = molecular target: T5, ELK3 (Homo sapiens, UniProt P41970 1-407)
T5 sequence: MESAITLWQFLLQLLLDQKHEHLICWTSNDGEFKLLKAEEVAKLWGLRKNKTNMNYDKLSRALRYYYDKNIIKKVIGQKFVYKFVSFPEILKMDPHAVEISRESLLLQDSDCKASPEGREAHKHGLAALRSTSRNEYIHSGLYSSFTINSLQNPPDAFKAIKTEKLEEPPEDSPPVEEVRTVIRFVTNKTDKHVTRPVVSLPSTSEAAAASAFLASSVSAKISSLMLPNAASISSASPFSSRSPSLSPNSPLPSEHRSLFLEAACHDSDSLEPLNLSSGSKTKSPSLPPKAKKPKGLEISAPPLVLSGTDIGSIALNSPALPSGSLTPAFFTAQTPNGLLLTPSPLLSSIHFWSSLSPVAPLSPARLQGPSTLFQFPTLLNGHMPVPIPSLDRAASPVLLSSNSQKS
How it was run: as §1

ETV5 = ETV5 (Homo sapiens, UniProt P41161 1-510)
How it was run: as §1

ELF4 = ELF4 (Homo sapiens, UniProt Q99607 1-663)
How it was run: as §1

ELF3 = molecular target: T6, ELF3 (Homo sapiens, UniProt P78545 1-371)
T6 sequence: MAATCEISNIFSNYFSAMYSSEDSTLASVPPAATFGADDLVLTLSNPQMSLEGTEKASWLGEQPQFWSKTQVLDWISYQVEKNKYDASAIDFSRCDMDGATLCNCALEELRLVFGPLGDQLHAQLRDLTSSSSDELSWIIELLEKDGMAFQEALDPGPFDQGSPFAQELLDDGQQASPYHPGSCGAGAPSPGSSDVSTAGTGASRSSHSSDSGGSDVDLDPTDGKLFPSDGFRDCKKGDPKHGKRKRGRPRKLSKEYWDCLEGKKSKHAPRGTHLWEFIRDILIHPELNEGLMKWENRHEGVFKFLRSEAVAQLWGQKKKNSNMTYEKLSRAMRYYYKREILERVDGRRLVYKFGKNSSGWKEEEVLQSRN
How it was run: as §1

ERF = molecular target: T7, ERF (Homo sapiens, UniProt P50548 1-548)
T7 sequence: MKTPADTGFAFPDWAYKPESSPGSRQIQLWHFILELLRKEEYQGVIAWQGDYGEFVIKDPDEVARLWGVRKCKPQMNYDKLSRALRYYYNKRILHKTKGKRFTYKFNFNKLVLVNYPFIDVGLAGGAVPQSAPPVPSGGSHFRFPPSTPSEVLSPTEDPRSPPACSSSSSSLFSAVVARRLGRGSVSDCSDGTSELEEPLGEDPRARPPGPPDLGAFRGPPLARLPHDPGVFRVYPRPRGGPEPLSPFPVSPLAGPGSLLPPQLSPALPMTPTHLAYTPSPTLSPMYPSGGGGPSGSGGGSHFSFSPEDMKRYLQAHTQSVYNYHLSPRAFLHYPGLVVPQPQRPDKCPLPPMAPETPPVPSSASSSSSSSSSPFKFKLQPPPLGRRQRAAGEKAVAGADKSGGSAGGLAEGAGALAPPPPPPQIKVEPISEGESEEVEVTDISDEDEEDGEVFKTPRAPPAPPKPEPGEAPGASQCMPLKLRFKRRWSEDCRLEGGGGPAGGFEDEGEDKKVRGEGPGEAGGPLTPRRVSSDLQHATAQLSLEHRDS
How it was run: as §1

ETV3L = molecular target: T8, ETV3L (Homo sapiens, UniProt Q6ZN32 1-361)
T8 sequence: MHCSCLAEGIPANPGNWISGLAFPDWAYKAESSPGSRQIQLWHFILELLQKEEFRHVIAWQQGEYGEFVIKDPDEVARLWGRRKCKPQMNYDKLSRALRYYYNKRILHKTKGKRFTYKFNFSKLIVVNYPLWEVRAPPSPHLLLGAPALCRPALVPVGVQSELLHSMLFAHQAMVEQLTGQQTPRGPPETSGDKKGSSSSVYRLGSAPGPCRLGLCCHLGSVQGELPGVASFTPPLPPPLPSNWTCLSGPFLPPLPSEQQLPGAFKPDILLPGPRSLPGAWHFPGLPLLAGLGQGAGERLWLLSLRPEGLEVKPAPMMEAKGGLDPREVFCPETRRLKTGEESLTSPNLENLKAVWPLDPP
How it was run: as §1

ETS2 = molecular target: T9, ETS2 (Homo sapiens, UniProt P15036 1-469)
T9 sequence: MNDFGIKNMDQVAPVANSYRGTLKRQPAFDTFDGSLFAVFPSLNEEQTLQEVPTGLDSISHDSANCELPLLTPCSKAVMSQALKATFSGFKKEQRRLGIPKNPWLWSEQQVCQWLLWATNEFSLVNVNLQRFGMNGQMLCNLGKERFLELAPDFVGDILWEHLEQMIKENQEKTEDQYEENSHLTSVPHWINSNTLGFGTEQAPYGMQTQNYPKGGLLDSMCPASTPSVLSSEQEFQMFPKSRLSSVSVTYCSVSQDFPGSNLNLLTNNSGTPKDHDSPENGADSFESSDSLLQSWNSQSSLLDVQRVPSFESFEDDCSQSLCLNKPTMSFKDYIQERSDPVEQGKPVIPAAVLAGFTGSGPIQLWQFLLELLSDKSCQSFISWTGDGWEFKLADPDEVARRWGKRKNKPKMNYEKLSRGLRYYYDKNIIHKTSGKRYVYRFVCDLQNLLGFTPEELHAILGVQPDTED
How it was run: as §1

ETV7 = molecular target: T10, ETV7 (Homo sapiens, UniProt Q9Y603 1-341)
T10 sequence: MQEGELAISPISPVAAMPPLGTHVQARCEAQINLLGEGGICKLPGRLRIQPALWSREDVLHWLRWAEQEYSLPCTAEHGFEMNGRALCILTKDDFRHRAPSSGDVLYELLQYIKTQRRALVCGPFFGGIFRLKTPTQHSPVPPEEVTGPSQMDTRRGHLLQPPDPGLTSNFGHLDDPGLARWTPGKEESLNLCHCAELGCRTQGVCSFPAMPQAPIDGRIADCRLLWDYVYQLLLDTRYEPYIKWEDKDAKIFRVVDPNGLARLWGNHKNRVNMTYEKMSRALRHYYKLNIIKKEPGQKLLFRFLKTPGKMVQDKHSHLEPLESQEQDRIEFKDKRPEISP
How it was run: as §1

ETV6 = ETV6 (Homo sapiens, UniProt P41212 1-452)
How it was run: as §1

ETV2 = molecular target: T11, ETV2 (Homo sapiens, UniProt O00321 1-342)
T11 sequence: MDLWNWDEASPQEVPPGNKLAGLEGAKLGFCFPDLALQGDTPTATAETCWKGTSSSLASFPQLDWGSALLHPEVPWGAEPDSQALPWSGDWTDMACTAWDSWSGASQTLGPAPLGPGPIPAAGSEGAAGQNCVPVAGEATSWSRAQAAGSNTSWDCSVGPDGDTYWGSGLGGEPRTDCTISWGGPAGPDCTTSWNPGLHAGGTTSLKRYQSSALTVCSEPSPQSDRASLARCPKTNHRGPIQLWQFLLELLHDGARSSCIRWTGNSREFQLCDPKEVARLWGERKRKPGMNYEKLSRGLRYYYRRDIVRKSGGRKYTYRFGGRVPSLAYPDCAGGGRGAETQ
How it was run: as §1

ETV3 = molecular target: T12, ETV3 (Homo sapiens, UniProt P41162-2 1-143)
T12 sequence: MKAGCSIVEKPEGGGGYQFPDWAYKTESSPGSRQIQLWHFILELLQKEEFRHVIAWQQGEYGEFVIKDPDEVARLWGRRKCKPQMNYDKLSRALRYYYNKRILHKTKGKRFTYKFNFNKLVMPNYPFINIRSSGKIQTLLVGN
How it was run: as §1

Sequence of ETV5 (P41161 whole entry): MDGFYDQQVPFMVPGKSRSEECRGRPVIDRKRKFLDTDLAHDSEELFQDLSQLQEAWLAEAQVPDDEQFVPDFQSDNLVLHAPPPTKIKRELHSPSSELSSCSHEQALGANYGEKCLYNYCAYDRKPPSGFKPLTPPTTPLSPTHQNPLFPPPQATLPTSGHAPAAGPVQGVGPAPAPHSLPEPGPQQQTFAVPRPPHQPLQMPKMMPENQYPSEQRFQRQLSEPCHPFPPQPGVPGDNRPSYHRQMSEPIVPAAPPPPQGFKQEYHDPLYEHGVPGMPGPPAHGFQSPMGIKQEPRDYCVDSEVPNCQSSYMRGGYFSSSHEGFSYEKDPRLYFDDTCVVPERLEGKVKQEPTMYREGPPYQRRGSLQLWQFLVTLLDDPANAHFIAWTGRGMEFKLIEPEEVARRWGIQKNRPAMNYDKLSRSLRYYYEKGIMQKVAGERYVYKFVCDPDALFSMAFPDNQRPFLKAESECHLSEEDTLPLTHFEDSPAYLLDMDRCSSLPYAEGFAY
Sequence of SPIB (Q01892 whole entry): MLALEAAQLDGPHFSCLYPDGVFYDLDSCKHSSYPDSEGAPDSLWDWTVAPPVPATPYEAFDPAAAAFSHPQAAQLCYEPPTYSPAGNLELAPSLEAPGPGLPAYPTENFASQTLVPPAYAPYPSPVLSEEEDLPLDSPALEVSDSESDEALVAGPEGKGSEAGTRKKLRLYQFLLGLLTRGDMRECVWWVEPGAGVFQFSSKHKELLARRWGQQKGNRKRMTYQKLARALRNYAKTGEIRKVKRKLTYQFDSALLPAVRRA
Sequence of ELF4 (Q99607 whole entry): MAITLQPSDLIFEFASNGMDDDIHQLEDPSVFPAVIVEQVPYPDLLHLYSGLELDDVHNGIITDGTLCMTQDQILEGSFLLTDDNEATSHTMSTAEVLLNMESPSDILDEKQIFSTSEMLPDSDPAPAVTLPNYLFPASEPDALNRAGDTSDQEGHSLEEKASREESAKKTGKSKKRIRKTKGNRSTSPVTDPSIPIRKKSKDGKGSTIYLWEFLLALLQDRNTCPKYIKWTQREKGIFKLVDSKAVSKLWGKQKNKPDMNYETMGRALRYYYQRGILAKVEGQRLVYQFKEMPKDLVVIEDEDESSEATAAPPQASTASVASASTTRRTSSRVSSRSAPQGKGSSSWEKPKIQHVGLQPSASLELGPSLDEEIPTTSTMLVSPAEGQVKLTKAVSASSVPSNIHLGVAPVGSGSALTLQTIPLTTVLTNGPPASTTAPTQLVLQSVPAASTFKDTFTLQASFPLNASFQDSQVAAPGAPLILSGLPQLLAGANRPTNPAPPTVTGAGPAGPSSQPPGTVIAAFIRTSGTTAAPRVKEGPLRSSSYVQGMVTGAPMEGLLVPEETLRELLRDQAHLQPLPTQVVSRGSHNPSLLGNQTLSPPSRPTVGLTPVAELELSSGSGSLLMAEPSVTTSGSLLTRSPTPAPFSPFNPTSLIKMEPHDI
Sequence of ETV6 (P41212 whole entry): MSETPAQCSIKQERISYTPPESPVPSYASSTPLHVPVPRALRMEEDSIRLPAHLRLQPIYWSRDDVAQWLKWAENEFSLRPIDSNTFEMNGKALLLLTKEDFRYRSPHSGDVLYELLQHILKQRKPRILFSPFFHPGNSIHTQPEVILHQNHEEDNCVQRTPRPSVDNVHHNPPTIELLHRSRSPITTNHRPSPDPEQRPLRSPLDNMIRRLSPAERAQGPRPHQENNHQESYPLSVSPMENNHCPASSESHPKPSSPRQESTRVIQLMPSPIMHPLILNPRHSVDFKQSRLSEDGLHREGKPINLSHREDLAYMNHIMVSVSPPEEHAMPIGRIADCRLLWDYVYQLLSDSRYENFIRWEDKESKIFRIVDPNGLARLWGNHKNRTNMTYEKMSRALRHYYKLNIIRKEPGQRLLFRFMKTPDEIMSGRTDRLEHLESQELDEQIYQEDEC
Sequence of ELF1 (P32519 whole entry): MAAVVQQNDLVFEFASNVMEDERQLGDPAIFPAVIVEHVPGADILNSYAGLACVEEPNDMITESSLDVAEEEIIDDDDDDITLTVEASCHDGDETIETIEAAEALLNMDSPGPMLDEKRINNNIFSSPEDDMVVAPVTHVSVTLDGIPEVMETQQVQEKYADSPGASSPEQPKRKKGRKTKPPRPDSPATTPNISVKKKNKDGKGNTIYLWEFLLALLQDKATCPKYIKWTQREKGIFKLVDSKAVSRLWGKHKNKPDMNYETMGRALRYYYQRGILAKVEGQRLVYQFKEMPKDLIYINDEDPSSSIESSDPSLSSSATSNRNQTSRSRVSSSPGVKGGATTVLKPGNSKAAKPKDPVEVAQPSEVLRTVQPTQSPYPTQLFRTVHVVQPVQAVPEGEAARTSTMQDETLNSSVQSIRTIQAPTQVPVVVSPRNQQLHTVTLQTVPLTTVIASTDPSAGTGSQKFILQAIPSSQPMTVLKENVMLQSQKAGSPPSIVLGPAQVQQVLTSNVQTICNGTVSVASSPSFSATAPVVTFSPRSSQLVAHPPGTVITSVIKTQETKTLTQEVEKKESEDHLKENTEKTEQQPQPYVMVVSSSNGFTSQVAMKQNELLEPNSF

Sequence	binding signal (FLI1)	binding signal (GABPA)	binding signal (ERG)	binding signal (ELF1)	binding signal (EHF)	binding signal (SPI1)	binding signal (SPIB)	binding signal (ELK3)	binding signal (ETV5)	binding signal (ELF4)	binding signal (ELF3)	binding signal (ERF)	binding signal (ETV3L)	binding signal (ETS2)	binding signal (ETV7)	binding signal (ETV6)	binding signal (ETV2)	binding signal (ETV3)
CAGCTA	1.1 fold enrichment (6-mer frequency, TF over GST control)	1.06 fold enrichment (6-mer frequency, TF over GST control)	1.03 fold enrichment (6-mer frequency, TF over GST control)	1.07 fold enrichment (6-mer frequency, TF over GST control)	1.05 fold enrichment (6-mer frequency, TF over GST control)	1.03 fold enrichment (6-mer frequency, TF over GST control)	1.04 fold enrichment (6-mer frequency, TF over GST control)	1.02 fold enrichment (6-mer frequency, TF over GST control)	1.01 fold enrichment (6-mer frequency, TF over GST control)	1.03 fold enrichment (6-mer frequency, TF over GST control)	1.1 fold enrichment (6-mer frequency, TF over GST control)	1.08 fold enrichment (6-mer frequency, TF over GST control)	1.05 fold enrichment (6-mer frequency, TF over GST control)	1.06 fold enrichment (6-mer frequency, TF over GST control)	1.13 fold enrichment (6-mer frequency, TF over GST control)	1.01 fold enrichment (6-mer frequency, TF over GST control)		
AGCTGT	1.04 fold enrichment (6-mer frequency, TF over GST control)	1.05 fold enrichment (6-mer frequency, TF over GST control)	1.01 fold enrichment (6-mer frequency, TF over GST control)				1.06 fold enrichment (6-mer frequency, TF over GST control)		1.02 fold enrichment (6-mer frequency, TF over GST control)	1.02 fold enrichment (6-mer frequency, TF over GST control)							1.07 fold enrichment (6-mer frequency, TF over GST control)	1.07 fold enrichment (6-mer frequency, TF over GST control)
